Structures are written as SMILES. Screen size: about 87,000 compounds; about 360 (0.41%) were called active. The full list was thinned out, with actives kept by preference. Values without a mark were called inactive. No stated cut-off is given here; in the data, active means cytotoxicity above about 50%; inactive means the rest.

The assay can be described thus: cytotoxicity in HT1080 fibrosarcoma cells, cell-based, fluorescence readout (AID 620).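 Further: cells exposed to compound overnight then 4 h with Alamar Blue; 0% = vehicle DMSO and 100% = killing control.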 To be noted: HT1080 viability, at 10 µM, active compounds read high.
Regarding `Cc1cc(=O)oc2cc(OCC3CC(c4ccccc4)=NO3)ccc12` (configuration not stated), the cytotoxicity was 8.1%.

`COc1ccc(CNC(=O)CSc2nc(-c3ccccc3)cc(-c3cccs3)c2C#N)cc1`: the cytotoxicity is -13.6%.

For the compound `CCOC(=O)c1c(C)[nH]c(C(=O)OCC(=O)N2CCc3ccccc32)c1C`, the cytotoxicity was -4.1%.

Consider `CCOC(=O)N1CCN(C(=O)c2ccc3c(c2)sc2nc(-c4ccccc4)cn23)CC1`, for which the cytotoxicity was 0.3%.

Turning to `CCOC(=O)C1CCCN(C(=O)C2CCN(S(=O)(=O)c3cnc[nH]3)CC2)C1` (configuration not stated), the cytotoxicity was 3.9%.

On to `CO/N=C\C(=N\Nc1ccc(OC)cc1)C(=O)c1ccccc1`, for which the cytotoxicity is -0.7%.

`O=C(CCc1ccccc1)Nc1ccc(Cl)cn1`: the cytotoxicity was 52.1% (active).

As to `CN1CC2=Cc3ccccc3OC23Oc2ccccc2C=C3C1`, the cytotoxicity is 51.7% (active).

As to `CCOC(=O)c1ccccc1NS(=O)(=O)c1ccccc1`, the cytotoxicity is 37%.

For the compound `Cc1cccc2cc(CN(CCN3CCOCC3)C(=O)Nc3ccccc3F)c(=O)[nH]c12`, the cytotoxicity was 13.6%.

Regarding `CCOC(=O)c1ccc(NC(=O)CN2CCc3ccccc3C2)cc1`, the cytotoxicity is -3.7%.

Turning to `Oc1ccc(-c2csc(-c3ccccc3)n2)cc1O`, the cytotoxicity was 15.6%.

For the compound `Cc1noc(C)c1CSc1nc2ccccc2c(=O)n1-c1ccccc1`, the cytotoxicity was 48.9%.

For the compound `CC(=O)N1CCn2c3c(c(=O)c4cc(C)ccc42)CCC31` (configuration not stated), the cytotoxicity was -5.9%.

For the compound `Cn1c(=NC(=O)CN2C(=O)C3CC=CCC3C2=O)sc2ccccc21` (configuration not stated), the cytotoxicity was -0.3%.

As for `Cc1ccc(NS(=O)(=O)c2ccccc2Cl)c2c1CC(C)(C)O2`, the cytotoxicity was 62.3% (active).

`CC1=C/C(=N\OS(=O)(=O)c2ccccc2)C=CC1=O`: the cytotoxicity is 35.8%.

Regarding `COc1cc(C)nc(N2CCCC(C(=O)NC3CCC(C)CC3)C2)n1` (configuration not stated), the cytotoxicity is -9.4%.

`CCSC1(SCC)N=C(N)C2(C#N)C(c3ccccc3)NC(C)=C(C)C12C#N` (configuration not stated): the cytotoxicity is 6.9%.

Turning to `c1ccc(-n2nnnc2SCCCSc2nc3ccccc3s2)cc1`, the cytotoxicity is 5.7%.

Turning to `COc1cccc(Oc2cn[nH]c2-c2ccc(O)cc2O)c1`, the cytotoxicity was 55.2% (active).

On to `CCn1c(SCC(=O)Nc2ccccc2)nc2c1c(=O)n(C)c(=O)n2C`, for which the cytotoxicity is -1.6%.

Take `CC(=O)Oc1ccc2cc(-c3nc4ccccc4n3C)c(=O)oc2c1`: the cytotoxicity is -4.4%.

`Nc1ccc2nc(-c3ccccn3)[nH]c2c1`: the cytotoxicity is 18.5%.

Consider `CCOC(=O)CSc1nc(-c2cccs2)nc2c1c(=O)n(C)c(=O)n2C`, for which the cytotoxicity was 1.5%.

As to `CCOc1cc(C(=O)N2CCc3cc(OC)c(OC)cc3C2)ccc1OC(F)F`, the cytotoxicity is 59.3% (active).

As for `Cc1cc(C)c2c(c1)cc(C)c1nnc(SCC(=O)Nc3cc(C)on3)n12`, the cytotoxicity was 20.3%.

For the compound `Cc1cc(=O)[nH]c(-n2nc(C)cc2C)n1`, the cytotoxicity is -0.8%.

On to `CCC(C)(C)NC(=O)CN(C(=O)CCC(=O)Nc1cc(C)ccn1)c1ccc2c(c1)OCO2`, for which the cytotoxicity was -1.1%.

Take `O=C1C2ON(c3ccc(Br)cc3)C(c3cccnc3)C2C(=O)N1C1CCCCC1` (configuration not stated): the cytotoxicity is 1.2%.

Consider `O=c1[nH]c(=O)n([C@H]2C[C@H](O)[C@@H](CO)O2)cc1C(F)(F)F`, for which the cytotoxicity was 4.2%.

For `COC(=O)c1ccccc1NC(=O)Cn1c(-c2nonc2N)nc2ccccc21`, the cytotoxicity was 32%.

As to `O=S(=O)(Nc1nnc(-c2ccccc2)s1)c1ccc(Cl)cc1`, the cytotoxicity was 5.7%.

On to `CC(C)(C)c1nc(CN2CCOCC2)ccc1O`, for which the cytotoxicity was -2.2%.

Take `O=C(N1CCOCC1)n1nnc2ccccc21`: the cytotoxicity is -1.4%.

For the compound `Cc1cc(C(=O)NCCCN2CCN(C3CCCCC3)CC2)n(-c2ccccc2)n1`, the cytotoxicity was 13.2%.

As for `CCCC1=Nc2cc(C(=O)NCCCOCC)ccc2Sc2ccccc21`, the cytotoxicity was 63.8% (active).

Take `Cc1cc(C)c2nc(SCC(=O)Nc3ccccc3N3CCOCC3)c(C#N)cc2c1`: the cytotoxicity is 4.9%.

As for `COc1ccc(-c2cn3cc(Cl)ccc3n2)cc1OC`, the cytotoxicity is 98.8% (active).

For `CCN1C(=O)/C(=C\N2CCCCCC2)SC1=S`, the cytotoxicity is -5.6%.

`COc1ccc(OC)c(-n2nnnc2SCC(=O)Nc2ccc(C(=O)N3CCCCC3)cc2)c1`: the cytotoxicity is -11.6%.

Turning to `COc1ccc(NC(=O)/C(Cl)=C(/Cl)S(=O)Cc2ccccc2)cn1` (configuration not stated), the cytotoxicity was 95.5% (active).

Turning to `Cc1cc(NC(=O)COc2ccccc2)n(-c2ccccc2)n1`, the cytotoxicity is 7.7%.

On to `CC(C)C1N=C2c3ccccc3N=C(SCc3cc(=O)n4ccccc4n3)N2C1=O` (configuration not stated), for which the cytotoxicity is 2.9%.

For `O=S(=O)(c1ccc(S(=O)(=O)N2CCCC2)cc1)N1CCCCCC1`, the cytotoxicity was 1.4%.

For `COc1ccc(C(=O)C(CN2CCOCC2)c2ccccc2)cc1F` (configuration not stated), the cytotoxicity was 25.3%.

As for `CC12CCC(C(=O)N3CCN(Cc4ccccc4)CC3)(OC1=O)C2(C)C` (configuration not stated), the cytotoxicity was 0.4%.

Consider `c1ccc(-c2cn3c(n2)CCc2ccc4cccnc4c2-3)cc1`, for which the cytotoxicity is 37%.

For `Cc1c(C(=O)N2CCOCC2)[nH]c2c1C(=O)CC(c1ccccc1Cl)C2` (configuration not stated), the cytotoxicity was 34.2%.

For the compound `CCOc1cc(C(c2c(C)[nH][nH]c2=O)c2c(C)[nH][nH]c2=O)ccc1OS(=O)(=O)c1ccc(C)cc1`, the cytotoxicity was -4.6%.

In the case of `CCCS(=O)(=O)c1nnnn1-c1cccc(OC)c1`, the cytotoxicity is 66.7% (active).

As to `Cc1ccccc1NS(=O)(=O)c1cc(S(C)(=O)=O)ccc1Cl`, the cytotoxicity is -10.1%.

`CCSc1nnnn1-c1ccccc1`: the cytotoxicity is 11%.

`Cc1noc(C)c1CSc1nc2[nH]ncc2c(=O)n1-c1ccccc1`: the cytotoxicity was 60.4% (active).

Take `CC(C)(C)c1csc(NC(=O)Cn2c(=O)oc3ccccc32)n1`: the cytotoxicity was -6.8%.

For `O=C(NCc1ccco1)C(C(=O)c1ccc(F)cc1)n1ccccc1=O` (configuration not stated), the cytotoxicity was -0.6%.

In the case of `O=C(OC(C(=O)NC1CCCC1)c1ccccn1)c1cccs1` (configuration not stated), the cytotoxicity is -10%.

Take `O=C1CC(c2ccncc2)c2cc3c(cc2N1)OCCO3` (configuration not stated): the cytotoxicity is 5.6%.

As for `CC1CC(=O)N(CC(=O)N2CCCC2)c2ccccc2S1` (configuration not stated), the cytotoxicity was 1.5%.

Regarding `Cc1cccc(OCC(=O)NCCN2CCOCC2)c1`, the cytotoxicity is 5.4%.

Regarding `Cc1ccc(S(=O)(=O)O/N=C2\CCCc3ccccc32)cc1`, the cytotoxicity is 9.9%.

For the compound `COc1ccc(C2=Nn3c(nnc3-c3ccccc3)SC2)cc1OC`, the cytotoxicity was 11.6%.

On to `CCOc1ccc(Nc2cc(C)nc(N3CCOCC3)n2)cc1`, for which the cytotoxicity is -0.6%.

Turning to `CCC1=C2CC[C@H]3C(=O)N(CC)C(=O)[C@H]3[C@H]2[C@@]2(Cc3ccccc3)C(=O)N(CC3CC3)C(=O)N2C1=O`, the cytotoxicity was 2.7%.

Regarding `Cc1cc(C)n(-c2c(F)c(F)c(CO)c(F)c2F)n1`, the cytotoxicity was -14.3%.

On to `N#Cc1ccccc1Cn1c(=O)n(C2CCCC2)c(=O)c2ccccc21`, for which the cytotoxicity was 4.1%.

Consider `Cc1ccc(NC(=O)CSc2nc(-c3ccco3)cc(C(F)(F)F)n2)cc1C`, for which the cytotoxicity was -8.6%.

For the compound `CCOC(=O)c1c(C)[nH]c2cc(Br)c(OC)cc12`, the cytotoxicity is -9%.

For `CC1/C(=N/O)CC(c2ccccc2)N(C)C1c1ccccc1` (configuration not stated), the cytotoxicity was -0.2%.

As to `CCOC(=O)Cn1nc(-c2ccc(Cl)cc2)ccc1=O`, the cytotoxicity was -5%.

Turning to `Cc1c(NC(=O)c2ccc(=O)oc2)c(=O)n(-c2ccccc2)n1C`, the cytotoxicity was 32.6%.

As to `CC(C)N(c1ccccc1)c1ccc(NC(=O)C2CCCO2)cc1` (configuration not stated), the cytotoxicity was -3.8%.

Turning to `COc1cccc(C2C(C(N)=O)=C(C)Nc3nc(CCCO)nn32)c1OC` (configuration not stated), the cytotoxicity is 1%.

For `Cc1c(C(=O)OC2CCCC2)[nH]c2c1C(=O)CC(c1ccco1)C2` (configuration not stated), the cytotoxicity is 64.9% (active).

Consider `O=C(CCn1c(=O)sc2ccccc21)NCCN1CCOCC1`, for which the cytotoxicity was 4.4%.

As to `CN(CC(=O)NC1CCCCCCC1)S(=O)(=O)c1cccc2cccnc12`, the cytotoxicity is -11.8%.

On to `Cc1c(C(=O)N2CCOCC2)[nH]c2c1C(=O)CC(c1ccc(Cl)cc1)C2` (configuration not stated), for which the cytotoxicity was 5.8%.

In the case of `COc1cc(C2=NOC(C(=O)NCc3ccco3)C2)cc(OC)c1OC` (configuration not stated), the cytotoxicity is 54.4% (active).

As to `COCCOC(=O)c1[nH]c2c(c1C)C(=O)CC(c1ccco1)C2` (configuration not stated), the cytotoxicity is 67.1% (active).

Turning to `Cn1cc(S(=O)(=O)NCc2cccs2)c(=O)n(C)c1=O`, the cytotoxicity was 0.5%.

Regarding `Cc1c(NC(=O)CSc2nc3ccccc3n2C)c(=O)n(-c2ccccc2)n1C`, the cytotoxicity was 2.7%.

Take `C=CCn1c(SCc2c(C)noc2C)nc2ccccc2c1=O`: the cytotoxicity was 60.3% (active).

Turning to `O=C(OC1CCS(=O)(=O)c2sccc21)c1ccccc1` (configuration not stated), the cytotoxicity is -6.9%.

As for `Cc1ccc(-c2noc(-c3ccccc3C(=O)N3CCOCC3)n2)cc1`, the cytotoxicity was -2.2%.

Turning to `COc1ccc2cc(-c3nc4ccccc4n3C)c(=O)oc2c1`, the cytotoxicity was -1.5%.

Regarding `CC(=O)c1c(C)[nH]c(C(=O)N2CCN(c3ncccn3)CC2)c1C`, the cytotoxicity was -1.6%.

With `Cc1ccc(NC(=O)/C(C#N)=C/c2cccs2)c(C)c1`, the cytotoxicity is -7.9%.

As to `CC1=C(C)/C(=N\OS(=O)(=O)c2ccccc2)C=CC1=O`, the cytotoxicity was 70.2% (active).

Regarding `Cc1ccc2nc3sc(C(=O)N4CCOCC4)c(N)c3cc2c1`, the cytotoxicity is 55.8% (active).

As to `CCN1C(=O)/C(=C2\C=Cc3ccccc3N2CC)OC1=S`, the cytotoxicity was 5.1%.

Regarding `CCC(C(=O)c1ccc(O)cc1)c1ccccc1` (configuration not stated), the cytotoxicity is -4%.

Turning to `COc1ccc(CCNC(=O)CSc2nnnn2-c2ccccc2OC)cc1OC`, the cytotoxicity was 1%.

Take `COc1cc(C2CC(=O)c3cnc(N4CCN(Cc5ccccc5)CC4)nc3C2)cc(OC)c1OC` (configuration not stated): the cytotoxicity is 52.5% (active).

Regarding `COc1ccc(-c2c/c(=N\c3nc(-c4ccccc4)c(C)s3)c3ccccc3o2)cc1O`, the cytotoxicity was 60% (active).

In the case of `O=S(=O)(c1cccc(-c2nc3ccccc3s2)c1)N1CCOCC1`, the cytotoxicity was -1%.

Turning to `Cc1cccnc1Nc1nc(-c2ccc(O)c(O)c2)cs1`, the cytotoxicity is 9.2%.

With `CC1CCCCN1CCn1c(=S)[nH]c2ncccc2c1=O` (configuration not stated), the cytotoxicity is 33.2%.

The record behind these values is PubChem BioAssay AID620 (Sanford-Burnham Center for Chemical Genomics, 2007).
